IkB signaling = IkB pathway inhibition in ABC-DLBCL cells | ABC-DLBCL IkBa-CBG/CBR dual luciferase ratio, 4 h; response scale: scaled: untreated 0%, proteasome inhibitor 100% | Potency, µM (top dose mostly 57.1 µM), inactives show top-dose IkBa stabilization activation | hit rate 0.04% among 110,000 | AID 445; active = well fitted curve in the direction sought with a large enough effect in the signal ratio, not every such curve was filed as active; inconclusive = small, poorly fitted or top-dose-only effect, or a change in a side signal; the % refers to the signal ratio;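 note: the direction sought is a rising ratio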
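Curves were fitted separately to fusion (green), unfused (red) and ratio luminescence, then classed by r2, magnitude and activity. Cells: OCI-Ly3, 4 h compound plus doxycycline at 37C; 10 uM MG-132 defined full response.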
ALOX15 inhib = inhibitors of human 15-lipoxygenase (ALOX15). P16050. purified 15hLO-1, xylenol orange hydroperoxide absorbance. Potency, µM (top dose mostly 57.1 µM), for the others: at the highest dose activity change, negative = inhibition, hits mostly inhibitors. hit rate 1.4% among 74,000; note: % is set by controls: 0 for no effect and ±100 for the full control effect; nearly all actives have a fitted effect of over 55% in size
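40 nM 15hLO-1 + cpd, 15 min RT; start w/ 50 uM AA (final), 6 min RT; stop/detect w/ 200 uM XO + 300 uM Fe(II) in 50 mM H2SO4, 30 min; A573/A405. Buffer 25 mM Hepes pH 7.5, 0.01% Triton X-100. No-enzyme wells as negative control.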
Hsp90 Hop PPI = changes Hsp90-Hop TPR2A binding signal, up or down; Potency, µM (doses to about 57 µM), without a hit: at the highest dose activity change, negative = inhibition; hit rate 0.44% among 71,000; AID 595; AlphaScreen TPR2A-His6 binding biotin-Hsp90 C-terminal peptide; active = well fitted curve in either direction with a large enough effect; inconclusive = small, poorly fitted or top-dose-only effect, or another doubt; note: % is set by controls: 0 for no effect and ±100 for the full control effect
CRE Fsk mod = CRE-bla signaling modulation under forskolin stimulation; CHO CRE-bla reporter (cAMP response element driving beta-lactamase), forskolin EC10, beta-lactamase ratio; Potency, µM (doses to about 38.2 µM), without a hit: top-dose activity change, negative = inhibition, actives largely listed as activators; hit rate 2.5% among 71,000; AID 662; active = well fitted activation curve with a large enough effect in the signal ratio, with a control signal flat, not every such curve was filed as active; inconclusive = small, poorly fitted or top-dose-only effect, or effect the other way, or a change in a side signal; the % refers to the signal ratio; note: % of control where 0% means no effect
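Modulation of forskolin-driven signalling is measured in CHO cells carrying a CRE-controlled beta-lactamase reporter. Cells are stimulated with EC10 NKH 477 in the presence of titrated compound for 3 h at 37 °C, then loaded with CCF4 for 2 h at room temperature.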
Tau fil binding = binds recombinant human tau filaments | hit rate 2% among 71,000 | recombinant tau filaments, thioflavin S fluorescence, 15 h; filaments grown with octadecylsulfate alongside compound | P10636 | Potency, µM (titrated, usually from 57.1 µM), without a hit: at the top dose activity change, negative = inhibition;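 note: % is set by controls: 0 for no effect and ±100 for the full control effect; actives lower thioflavin S fluorescence by blocking filaments or displacing dye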
Target sequence (P10636 whole entry, looked up): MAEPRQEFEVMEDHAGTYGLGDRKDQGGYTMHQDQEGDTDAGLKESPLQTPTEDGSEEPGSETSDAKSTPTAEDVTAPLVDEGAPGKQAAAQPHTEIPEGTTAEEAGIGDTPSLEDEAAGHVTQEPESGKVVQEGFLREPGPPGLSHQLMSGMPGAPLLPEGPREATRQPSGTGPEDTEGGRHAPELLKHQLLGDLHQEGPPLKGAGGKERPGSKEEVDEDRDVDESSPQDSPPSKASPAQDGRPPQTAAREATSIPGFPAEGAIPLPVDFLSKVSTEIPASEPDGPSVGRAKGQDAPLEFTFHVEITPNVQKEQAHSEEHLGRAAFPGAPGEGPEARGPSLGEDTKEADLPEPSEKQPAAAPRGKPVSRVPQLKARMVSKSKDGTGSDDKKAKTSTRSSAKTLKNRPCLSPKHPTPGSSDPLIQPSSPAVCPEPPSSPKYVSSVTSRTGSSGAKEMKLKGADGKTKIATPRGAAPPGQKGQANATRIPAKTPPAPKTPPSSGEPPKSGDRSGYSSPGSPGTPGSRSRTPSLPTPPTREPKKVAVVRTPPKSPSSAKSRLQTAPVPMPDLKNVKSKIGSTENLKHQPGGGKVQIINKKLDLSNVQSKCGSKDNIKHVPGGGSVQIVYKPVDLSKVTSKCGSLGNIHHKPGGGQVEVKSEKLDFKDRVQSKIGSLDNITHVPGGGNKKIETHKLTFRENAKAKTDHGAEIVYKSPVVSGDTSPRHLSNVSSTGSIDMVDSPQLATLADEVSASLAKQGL
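Tau 2 uM in ThS buffer dispensed; compound added; 60 uM ODS added (finals 1 uM tau, 30 uM ODS); 15 h 37 C; fluor ex450/em510.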
The depositor's hits bear a star; i = inactive; ? = inconclusive; / = no result shown; ! = repeats disagree; [ ] = another dose, or the depositor's remark. The list is not random: actives were taken first. Their share in the collection is about 3.6%. Unless noted, calls come from the whole dose curve; as a rule, active = well fitted curve in the direction sought with a large enough effect; inconclusive = small, poorly fitted or top-dose-only effect, or another doubt; inactive = no such curve, though single readings can be large; an effect the other way counts as inactive or inconclusive. Potency is the fitted concentration of half-maximal effect.

SMILES	IkB signaling	ALOX15 inhib	Hsp90 Hop PPI	CRE Fsk mod	Tau fil binding
Cc1cccc(N2C(=O)N(CC(=O)C(C)(C)C)c3ccccc3S2(=O)=O)c1C	2%	/	/	/	/
Cc1cccc(NC(=O)c2sc3nc4c(cc3c2N)CCCCCC4)c1C	2.5µM*	/	/	/	/
CCN1c2ccccc2-c2nc(SCC(=O)Nc3cc(OC)cc(OC)c3)ncc2S1(=O)=O	0%	/	/	/	/
O=C(c1ccco1)N1CCN(c2ncnc3c2[nH]c2ccc(Br)cc23)CC1	?	-12%	-5%	0.25µM*	96%
CCOC(=O)c1cccc(NC(=O)c2cnc3ccccc3n2)c1	1%	-5%	1%	27%	25µM*
CCOc1ccc(C(=O)Nc2ccc(C(=O)OCc3cc(=O)n4nc(CC)sc4n3)cc2)cc1	-2%	/	/	/	/
CSCCC(N=Cc1c(O)n(-c2ccc(F)cc2)c(=O)[nH]c1=O)C(=O)O (stereo unspecified)	2%	5%	0%	0%	7%
O=C(Nc1ccccc1)N1CC[C@@]2(CCCN(C(=O)c3cc(C(F)(F)F)cc(C(F)(F)F)c3)C2)C1	-1%[11.4 µM]	4%	-2%	-22%	-10%
CC1=C(C(=O)Nc2ccccc2)C(c2ccco2)C(C#N)=C(SCc2ccccc2)N1 (stereo unspecified)	?	?	7%	?	81%
O=C(Nc1ccc(Nc2ccc3c(c2)C(=O)c2ccccc2C3=O)c2c1C(=O)c1ccccc1C2=O)c1ccccc1	-1%[11.4 µM]	-16%[11.4 µM]	?	3%[7.6 µM]	4µM*
CC(C)N=c1cc2n(-c3ccc(Cl)cc3)c3ccccc3nc-2cc1Nc1ccc(Cl)cc1	-2%[25.6 µM]	1%[25.6 µM]	-7%[26 µM]	-2%[17.1 µM]	0.13µM*
O=C(Nc1ccc2nc3n(c(=O)c2c1)CCCCC3)c1cccc(C(F)(F)F)c1	7%	/	/	/	/
CN(C)c1nc(OCCOC(=O)c2ccccc2)nc(N(C)C)n1	0%	-4%	5%	5µM*	4%
Cc1c(Cl)cccc1NC(=O)C1CCN(c2nc3ccccc3[nH]2)CC1	0%	/	/	/	/
Cn1c(=O)n(C)c2cc(NC(=O)c3cc4ccccc4o3)ccc21	?	-14%	0%	10µM*	37%
CCCCN1C(=O)CN(C2CCCCCC2)C(=O)C1c1ccc(OCCC)c(OC)c1 (stereo unspecified)	5%	/	/	/	/
COc1cccc(C(=O)Nc2cc(-c3cn4cccnc4n3)ccc2C)c1OC	-2%	/	/	/	/
COc1cccc(NC(=O)c2ccc(CNS(=O)(=O)c3ccc4c(c3)C(C)(C)C(=O)N4C)cc2)c1	-1%	/	/	/	/
COc1ccc2nc(SCC(N)=O)[nH]c2c1	-1%	2%	-5%	?	-4%
NC(=O)SCC(=O)Nc1ccc(Cl)cc1	/	25µM*	/	/	/
COc1ccc(C)cc1NC(=O)Nc1ccccc1OCc1cc(=O)n2ccccc2n1	2%	/	/	/	/
O=C(CSc1nnc(C2COc3ccccc3O2)o1)NC1CCCCC1 (stereo unspecified)	2%	-21%	1%	-6%	0%
CCOc1ccc(-c2cnc(NCc3ccc(C(F)(F)F)cc3)n2C)cc1	-1%	/	/	/	/
COCCNc1ccnc(-c2ccccc2C)n1	1%[11.4 µM]	13µM*	-1%	-7%	-12%
CCCN1C(=O)C(Cc2nc3ccccc3c(=O)n2-c2cccc(C)c2)c2ccccc21 (stereo unspecified)	2%	/	/	/	/
SMILES	IkB signaling	ALOX15 inhib	Hsp90 Hop PPI	CRE Fsk mod	Tau fil binding
COC(=O)C(C#N)c1nc2ccccc2nc1N1CCCC1 (stereo unspecified)	-3%	-17%	-23%	10µM*	16µM*
Cc1cc(N2CCN(c3nc(N4CCOCC4)nc4ccccc34)CC2)c2ccccc2n1	0%	7%	-7%	5%	-8%
Oc1ccc(Cc2nccc3cc(O)c(O)cc23)cc1O	1%[11.4 µM]	?	-7%[11 µM]	?	6%[11.4 µM]
C/C=C/C=C/C=O	?	-2%	0%	?	11%
C/C(=C\C(=O)c1ccc(F)cc1)Nc1ccc(N2CCOCC2)cc1	1%	?	-11%	-5%	6.3µM*
O=C(Nc1ccccc1)N1CCN(Cc2ccc3c(c2)OCO3)CC1	1%	-1%	-2%[2.3 µM]	-5%	4%
CN(C)c1ncc2nc(CCc3ccccc3)c(=O)n(-c3ccccc3)c2n1	-4%[11.4 µM]	?	20µM*	5µM*	298%
C[C@@]12C(=O)OC(=O)[C@@]1(C)[C@@H]1CC[C@@H]2O1	?	-10%[25.6 µM]	-15%	?	32µM*
CCN1C(=O)c2ccccc2Sc2ccc(NC(=O)Nc3ccc(C(C)=O)cc3)cc21	0%	/	/	/	/
O=C(/N=C1\NC(=O)C(F)(C(F)(F)F)S1)NC1CCCCC1 (stereo unspecified)	11%	10µM*	-5%	-1%	2%
CCCCN(Cc1ccccc1)S(=O)(=O)c1cc(Br)cc2c1N(C(=O)C1CC1)CC2	3%	/	/	/	/
O=c1c2ccccc2sc2c(CO)ccc(NCCN3CCCCC3)c12	-2%[11.4 µM]	-2%[11.4 µM]	-4%[11 µM]	20%[7.6 µM]	3.2µM*
CN(C)c1ccc(Nc2nc(-c3cccnc3)cs2)cc1	2%	-23%[11.4 µM]	-12%[11 µM]	?	2.5µM*
Fc1ccc([C@H]2CCNC[C@H]2COc2ccc3c(c2)OCO3)cc1	?	-29%[25.6 µM]	-7%	-8%	32µM*
COc1ccc(-c2nnc(COc3ccc4ccccc4c3)o2)cc1OC	?	-11%[11.4 µM]	4%[11 µM]	?	70%[11.4 µM]
O=[N+]([O-])c1cccc(/C=N\Nc2ccc3ccccc3n2)c1O	?	47%[11.4 µM]	?	13%[7.6 µM]	3.2µM*
CC(C)CC(=O)Nc1cc(-c2ccccc2F)nn1-c1ccccc1	-1%	/	/	/	/
Cc1ccc(S(=O)(=O)c2nc(S(=O)(=O)c3ccc(C)cc3)c(NCCCOC(C)C)s2)cc1	1%	/	/	/	/
COc1ccccc1Nc1nc(N)nc(CSc2nc(C)cc(C)n2)n1	1%	-8%	?	10µM*	6%
COc1ccccc1CNc1ccnc(-c2ccccc2OC)n1	3%[11.4 µM]	13µM*	-11%	2%	3%
O=C(c1ccc2c(c1)N(Cc1cccc(Cl)c1)C(=O)c1ccccc1S2(=O)=O)N1CCN(Cc2ccccc2)CC1	-1%	/	/	/	/
Cc1cc(C)c(NC(=O)C2CCN(c3nnc(C)c4c(C)n(-c5ccccc5)nc34)CC2)c(C)c1	-1%	/	/	/	/
c1cncc(-c2cc(NCc3cccs3)ncn2)c1	-2%[11.4 µM]	25µM*	-8%	?	-5%
CCc1nnc2n1N=C(c1ccc(-c3ccc(Cl)cc3Cl)o1)CS2	4%	?	-8%	5%	25µM*
O=C(O)c1cccc(N=Nc2c(S(=O)(=O)O)ccc3c2C(=O)c2ccccc2C3=O)c1O	3%[11.4 µM]	-11%[11.4 µM]	-17%[11 µM]	-8%[7.6 µM]	3.2µM*
Cc1ccc(C)c(CN2C(=O)c3ccccc3S(=O)c3ccc(C(=O)NCCC4=CCCCC4)cc32)c1 (stereo unspecified)	2%	/	/	/	/
c1ccc(Nc2nc(-c3ccc4c(c3)OCO4)nc3ccccc23)cc1	2%[11.4 µM]	?	26%	?	25µM*
Nc1nc2ccc(OC(F)(F)F)cc2s1	-1%	?	1%	13µM*!	1%
